Source: PubChem BioAssay (EPA / NIEHS)
Values joined by “and” are separate entries in the source; they are usually repeats but may differ in a detail not shown here. Equal values may be shown once. Inconclusive results are not listed. Active and inactive are the calls of the source. Rule for the calls, unless noted: active = hit-call score of the fitted dose curve at least 0.9, where 1 is the maximum; inconclusive = response in the unintended direction; inactive = score below 0.9. Peptide text beside a SMILES is read from it.

Key:
[1] = target: Estrogen receptor (Homo sapiens) (UniProt P03372); assay: CCTE_Deisenroth_AIME_96WELL_LUC_Active: CCTE's 96-well Estrogen Receptor Transactivation Assay with AIME metabolic competence (ERTA luciferase; metabolism positive), Deisenroth Lab (AID 2284023)
Method in brief: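 Metabolism-positive mode: induced rat hepatic S9 in alginate microspheres conditions test solutions (0.002 - 200 uM, 10 points) for 2 hours. VM7Luc4E2 ER luciferase reporter cells then exposed 24 h; positive-direction fit against 17beta-estradiol, n=4 typical.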

[2] = target: Estrogen receptor (Homo sapiens) (UniProt P03372); assay: CCTE_Deisenroth_AIME_96WELL_LUC_Inactive: CCTE's 96-well Estrogen Receptor Transactivation Assay without AIME metabolic competence (ERTA luciferase; metabolism negative), Deisenroth Lab (AID 2284025)
Method in brief: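 Metabolism-negative arm: chemicals (0.002–200 uM, 10 points) incubated 2 h with alginate-water microspheres, then medium moved onto VM7Luc4E2 cells for 24 h luciferase read-out. Positive direction vs 17beta-estradiol; n≥4 experiments.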

[3] = CCTE_Deisenroth_AIME_96WELL_CTox_Active: Cytotoxicity Assessment (CTOX) in CCTE's 96-well Estrogen Receptor Transactivation Assay with AIME metabolic competence (metabolism positive), Deisenroth Lab (AID 2284028)
Method: CCTE_Deisenroth_AIME_96WELL (AIME metabolism assay) is a cell-based, single-readout assay that uses VM7Luc4E2, a human mammary gland/breast cell line, with measurements taken at 24 hour after chemical dosing in a 96-well plate.CCTE_Deisenroth_AIME_96WELL_CTox_Active is one of four assay components measured or calculated from the CCTE_Deisenroth_AIME_96WELL assay. It is designed to make measurements of a protease substrate, a type of viability indicator, as detected with substrate cleavage to a fluorescent probe in living cells.CCTE_Deisenroth_AIME_96WELL_CTox_Active is a component of the CCTE_Deisenroth_AIME_96WELL assay that measures the effect of retroftting the VM7Luc ERTA assay with the Alginate Immobolization of Metabolic Enzymes (AIME) metabolism method. AIME is optimized to impart phase I hepatic metabolism using phenobarbital/beta-naphthoflavone induced hepatic S9 from male Sprague Dawley rats. Parent chemicals are incubated for 2 hours in the AIME assay prior to transfer to the VM7Luc ERTA assay plate. […] This endpoint evaluates cytotoxicity in metabolism positive mode. Using a type of flourescent probe in VM7Luc cells, loss-of-signal activity can be used to understand loss of viability. This assay endpoint, CCTE_Deisenroth_AIME_96WELL_CTox_Active, was analyzed with bidirectional fitting in the ERTA assay.
The AIME procedure consists of a preparative "pre-stamping" step using a barium chloride/poly-L-lysine (PLL) solution followed by "stamping" the lid in alginate-hepatic S9 (metabolism positive) or alginate-water (metabolism negative) to form microspheres. Once stamping is completed, the AIME lids are placed in duplicate microplates (metabolism positive or negative) containing chemical solutions and incubated for two hours to facilitate metabolic reactions. The conditioned medium, containing parent chemical or metabolites, is then transferred to the cell-based VM7Luc Estrogen Receptor Transactivation Assay (ERTA) for 24 hours. A typical experimental design tests a 10-point concentration series (0.002 - 200 uM) for 8 compounds (96-well format)1 or 32 compounds (384-well format)2 in single technical replicate. AIME assay controls include trans-stilbene (bioactivated control) and ethylparaben (bioinactivated control). ERTA assay plate controls include 17-beta estradiol (positive control) and DMSO (solvent control). Experiments typically comprise a minimum of four experimental replicates (n=4).

[4] = CCTE_Shafer_MEA_acute_cross_correlation_HWHM: CCTE's Neural Acute Assay for Cross Correlation at Half Width at Half Maximum, Shafer Lab (AID 2284026; active = hit-call score of the fitted dose curve at least 0.9, where 1 is the maximum; inactive = score below 0.9;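 note: percent change per well from pre-dose baseline in spike cross-correlogram half width; hits are a decrease in cross-correlogram half width relative to DMSO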;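 for outcome: spontaneous network firing of rat primary cortical neurons on multiwell microelectrode arrays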)
Method in brief: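 Per-well percent change in cross-correlogram half width at half maximum, derived from 40-min recordings before and after compound (0.03-40 uM) at 37 C. Cultures were rat cortical neurons, DIV 13 or 15, with adaptive spike detection at 8x rms.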

[5] = CCTE_Shafer_MEA_acute_synchrony_index: CCTE's Neural Acute Assay for Synchrony, Shafer Lab (AID 2284027; active = hit-call score of the fitted dose curve at least 0.9, where 1 is the maximum; inactive = score below 0.9;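 note: network synchrony index of spontaneous spiking in primary rat cortical neurons on MEAs; fitted for loss of signal so actives lower synchrony relative to DMSO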)
Method in brief: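 Rat cortical cultures, DIV 13/15; spikes detected at 8x rms noise, 300-5000 Hz band-pass. Compound 0.03-40 uM, ≥3 wells; 40-min pre- and post-exposure recordings, 37 C. Readout: % change in synchrony index; loss-of-signal fit vs DMSO.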

[6] = target: Estrogen receptor (Homo sapiens) (UniProt P03372); assay: CCTE_Deisenroth_AIME_384WELL_LUC_Active: CCTE's 384-well Estrogen Receptor Transactivation Assay with AIME metabolic competence (ERTA luciferase; metabolism positive), Deisenroth Lab (AID 2284030)
Method in brief: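 VM7Luc4E2 breast cells were given, for 24 hours, medium pre-incubated for 2 hours with parent chemical (0.002-200 uM, 10 concentrations) and alginate-encapsulated phenobarbital/beta-naphthoflavone-induced rat hepatic S9. Luciferase gain of signal was fitted against 17beta-estradiol; n=4 or more.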

[7] = CCTE_Shafer_MEA_dev_firing_rate_mean: CCTE's Neural Network Formation Assay for Mean Firing Rate, Shafer Lab (AID 2284031; active = hit-call score of the fitted dose curve at least 0.9, where 1 is the maximum; inactive = score below 0.9;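 for AC50: curve fitted for loss of firing so AC50 reflects decreased mean firing rate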)
Method in brief: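 Read-out: spike count/recording length, averaged over active electrodes, then AUC across days 5, 7, 9, 12. Rat cortical cultures on MEA; continuous 12-day exposure, media and treatment renewed DIV 5, 9; DMSO baseline.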

[8] = CCTE_Shafer_MEA_dev_per_burst_spike_percent: CCTE's Neural Network Formation Assay for Percent of Spikes in a Burst, Shafer Lab (AID 2284032; active = hit-call score of the fitted dose curve at least 0.9, where 1 is the maximum; inactive = score below 0.9;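 for AC50: fitted as a decrease in burst spike percentage below DMSO baseline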)
Method in brief: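 Value is trapezoidal AUC over recordings on days 5, 7, 9 and 12 of the well-mean fraction of spikes falling in single-electrode bursts; rat cortical cultures exposed continuously from plating, treatment renewed DIV 5 and 9, fitted downward against DMSO.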

[9] = CCTE_Deisenroth_AIME_384WELL_CTox_Active: Cytotoxicity Assessment (CTOX) in CCTE's 384-well Estrogen Receptor Transactivation Assay with AIME metabolic competence (metabolism positive), Deisenroth Lab (AID 2284037);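 note: chemicals first conditioned 2 h by alginate-bound induced rat liver S9 before cells; activity means signal loss indicating cell death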
Method in brief: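 Chemicals pre-incubated 2 hours with alginate-immobilised phenobarbital/beta-naphthoflavone-induced male Sprague Dawley rat liver S9, then conditioned medium applied 24 hour to VM7Luc4E2 cells. Viability by fluorogenic protease substrate; 10-point series 0.002 - 200 uM.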

[10] = CCTE_Deisenroth_AIME_96WELL_CTox_Inactive: Cytotoxicity Assessment (CTOX) in CCTE's 96-well Estrogen Receptor Transactivation Assay without AIME metabolic competence (metabolism negative), Deisenroth Lab (AID 2284029)
Method in brief: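 Cytotoxicity in VM7Luc4E2 breast cells was scored as loss of fluorescent signal from a live-cell protease substrate 24 h after exposure, using bidirectional curve fitting. Test media came from a 2 h metabolism-negative pre-incubation (alginate-water, no hepatic S9) of compounds at 0.002-200 uM, with at least four replicates.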

Chain of Estrogen receptor (Homo sapiens) (P03372 whole entry, looked up): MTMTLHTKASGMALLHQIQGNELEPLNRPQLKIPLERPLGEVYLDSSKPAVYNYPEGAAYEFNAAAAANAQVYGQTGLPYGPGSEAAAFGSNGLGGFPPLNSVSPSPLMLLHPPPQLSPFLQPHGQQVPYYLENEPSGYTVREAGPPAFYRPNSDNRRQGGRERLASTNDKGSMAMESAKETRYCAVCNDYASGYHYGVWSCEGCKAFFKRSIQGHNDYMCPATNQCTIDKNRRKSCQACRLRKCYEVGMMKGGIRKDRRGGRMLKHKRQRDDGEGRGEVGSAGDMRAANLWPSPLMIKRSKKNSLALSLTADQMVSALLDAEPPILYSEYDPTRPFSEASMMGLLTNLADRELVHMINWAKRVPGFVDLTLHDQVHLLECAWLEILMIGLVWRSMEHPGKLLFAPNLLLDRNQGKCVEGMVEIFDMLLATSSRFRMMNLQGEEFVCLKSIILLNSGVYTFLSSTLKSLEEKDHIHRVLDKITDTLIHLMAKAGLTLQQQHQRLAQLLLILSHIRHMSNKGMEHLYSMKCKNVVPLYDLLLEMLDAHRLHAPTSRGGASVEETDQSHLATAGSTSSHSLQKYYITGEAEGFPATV

Cc1cccc(C(C)(C)C)c1O
outcome [1]: inactive | AC50 [2]: 121 µM (active) | outcome [3]: inactive

C1CNCCN1
outcome [4]: inactive | outcome [5]: inactive

CC1(C)CC(O)CC(C)(C)N1[O]
outcome [4]: inactive | outcome [5]: inactive

COC(=O)[C@H](Cc1ccccc1)NC(=O)[C@@H](N)CC(=O)O (H-Asp-Phe-OMe)
outcome [4]: inactive | outcome [5]: inactive | outcome [6]: inactive | outcome [7]: inactive | outcome [8]: inactive | outcome [9]: inactive

O=C(O)c1ccc2c(c1)C(=O)OC2=O
outcome [6]: inactive

O=C(O)CC(C(=O)O)S(=O)(=O)O (stereo not drawn)
outcome [6]: inactive

Nc1cccc(N)n1
outcome [4]: inactive | AC50 [5]: 0.003 µM (active)

COc1ccc(C(=O)c2ccccc2)c(O)c1
AC50 [1]: 12.6 µM (active) | AC50 [2]: 18.5 µM (active) | outcome [3]: inactive

CCCC(C)C(=O)OCC (stereo not drawn)
outcome [4]: inactive | outcome [5]: inactive

COc1ccc(-c2coc3cc(O)cc(O)c3c2=O)cc1
AC50 [1]: 2.14 µM (active) | AC50 [2]: 0.971 µM (active) | AC50 [3]: 75.9 µM (active) | AC50 [10]: 156 µM (active)

CCOC(=O)C1=NOC(c2ccccc2)(c2ccccc2)C1
outcome [6]: inactive

c1ccc(Nc2cccc3ccccc23)cc1
AC50 [1]: 17.7 µM (active) | AC50 [2]: 12.7 µM (active) | AC50 [4]: 5.12 µM (active) | AC50 [5]: 8.24 µM (active)

CC/C=C\CCOC(=O)c1ccccc1O
outcome [4]: inactive | outcome [5]: inactive

Oc1ccccc1Cc1ccccc1O
AC50 [4]: 5.2 µM (active) | AC50 [5]: 8.49 µM (active)

CC(CCC(=O)O)(c1ccc(O)cc1)c1ccc(O)cc1
outcome [4]: inactive | outcome [5]: inactive | AC50 [6]: 100 µM (active) | outcome [9]: inactive

Cc1c(C(=O)c2c[nH]n(C)c2=O)ccc(S(C)(=O)=O)c1C1=NOCC1
outcome [4]: inactive | outcome [5]: inactive | outcome [7]: inactive | outcome [8]: inactive

CCCCCCCCC(CO)CCCCCC (stereo not drawn)
outcome [6]: inactive

CCCCCCCCCCCC(=O)N(C)CC(=O)O
AC50 [4]: 21.6 µM (active) | AC50 [5]: 21.9 µM (active)

CC(C)(C)N
outcome [6]: inactive

CC(=O)OCc1ccccc1
outcome [6]: inactive

CC(=O)/C=C/C1C(C)=CCCC1(C)C (stereo not drawn)
outcome [6]: inactive

COC(=O)c1ccccc1C
outcome [6]: inactive

CCCCNC(=S)NCCCC
outcome [6]: inactive

CCCCCCCCCCCCCC(=O)OC(C)C
outcome [6]: inactive

CCC(C)(O)CCCC(C)C (stereo not drawn)
outcome [6]: inactive

CO[Si](C)(C)OC
outcome [6]: inactive

CC(C)=CCCC(C)=CC#N
outcome [6]: inactive

CC1(C)[C@@H]2CC[C@@]1(C)C(=O)C2
outcome [6]: inactive

CCCCNS(=O)(=O)c1ccc(C)cc1
outcome [6]: inactive

Oc1ccc(/C=C/c2cc(O)cc(O)c2)cc1
AC50 [1]: 4.94 µM (active) | AC50 [2]: 15.2 µM (active) | AC50 [3]: 70.2 µM (active) | AC50 [10]: 40.5 µM (active)

CC(C)C(=O)OCCc1ccccc1
outcome [4]: inactive | outcome [5]: inactive

Nc1nc(N)nc(-c2ccccc2)n1
outcome [4]: inactive | outcome [5]: inactive

C=C1C[C@H]2[C@@H]3C=C(C)C4=CC(=O)CC[C@]4(C)[C@H]3CC[C@]2(C)[C@@]1(OC(C)=O)C(C)=O
outcome [6]: inactive | outcome [9]: inactive

O=C(O)CCC(=O)O
outcome [6]: inactive | outcome [9]: inactive

CCCCC/C=C\C/C=C\CCCCCCCC(=O)O
outcome [6]: inactive | outcome [9]: inactive

CCCCNS(=O)(=O)c1ccccc1
outcome [6]: inactive | outcome [7]: inactive | outcome [8]: inactive | outcome [9]: inactive

CCCCCC[C@@H](O)C/C=C\CCCCCCCC(=O)OCC(O)CO (stereo partly drawn)
outcome [6]: inactive | outcome [9]: inactive

Nc1ccc(C(=O)O)cc1
outcome [6]: inactive | outcome [9]: inactive

O=c1c(O)c(-c2ccc(O)cc2O)oc2cc(O)cc(O)c12
AC50 [6]: 133 µM (active) | AC50 [9]: 100 µM (active)

O=C(Oc1ccccc1)c1ccccc1O
outcome [6]: inactive | outcome [9]: inactive

CCCCCCOc1ccc(N)cc1
outcome [6]: inactive | outcome [9]: inactive

Cc1noc(NS(=O)(=O)c2ccc(N)cc2)c1C
outcome [7]: inactive | outcome [8]: inactive

C=CCOC(=O)c1ccc(C(=O)OCC=C)c(C(=O)OCC=C)c1
outcome [6]: inactive | outcome [9]: inactive

CCCCCCCCCC[N+](C)(CCCCCCCCCC)CCC[Si](OC)(OC)OC
outcome [6]: inactive | AC50 [9]: 49.4 µM (active)

C/C=C/C=C/CCCCCCCO
outcome [6]: inactive | outcome [9]: inactive

CCCCCC(=O)OCC
outcome [6]: inactive | outcome [9]: inactive

C=C[C@@]1(C)CC(=O)[C@]2(O)[C@@]3(C)[C@@H](O)CCC(C)(C)[C@@H]3[C@H](O)[C@H](OC(C)=O)[C@@]2(C)O1
AC50 [9]: 19.8 µM (active)

CCCC(CC)c1ccccc1 (stereo not drawn)
outcome [6]: inactive | outcome [9]: inactive

O=S(=O)(O)c1ccc(N=Nc2c(O)ccc3ccccc23)cc1
AC50 [9]: 71.3 µM (active)

O=C(Nc1ccccc1)c1cc(Cl)ccc1O
outcome [6]: inactive | AC50 [9]: 33.4 µM (active)

O=C(O)C1CCC(C(=O)O)CC1 (stereo not drawn)
outcome [6]: inactive | outcome [9]: inactive

O=C(O)c1cc(O)c2ccccc2c1O
AC50 [9]: 34.5 µM (active)

C=C(C)C1CC=C(C)CC1 (stereo not drawn)
outcome [6]: inactive | outcome [9]: inactive

CCC1COC(=O)O1 (stereo not drawn)
outcome [6]: inactive | outcome [9]: inactive

C[Si](C)(C)N[Si](C)(C)C
outcome [6]: inactive | outcome [9]: inactive

CCCCCCCCCCCCCCCCCCOS(=O)(=O)O
outcome [6]: inactive | outcome [9]: inactive

C[N+](C)(C)CCCNS(=O)(=O)C(F)(F)C(F)(F)C(F)(F)C(F)(F)C(F)(F)C(F)(F)C(F)(F)C(F)(F)F
AC50 [7]: 4.93 µM (active) and 2.98 µM (active) | AC50 [8]: 2.98 µM (active) and 4.47 µM (active)

N#Cc1ccc(C(c2ccc(C#N)cc2)n2cncn2)cc1
outcome [6]: inactive | outcome [9]: inactive

CC1=NN(c2ccc(S(=O)(=O)O)cc2)C(=O)C1N=Nc1ccccc1 (stereo not drawn)
outcome [6]: inactive | AC50 [9]: 159 µM (active)

O=C(O)/C=C/c1ccccc1
outcome [6]: inactive | outcome [9]: inactive

CCCCCCCCCCCCc1ccc(O)cc1
AC50 [6]: 0.804 µM (active) | AC50 [9]: 72.1 µM (active)

Cc1ccc([N+](=O)[O-])cc1N
outcome [6]: inactive | outcome [9]: inactive

CCCCCCCCCC(C)=O
outcome [6]: inactive | outcome [9]: inactive

CC(C)c1cc(C(C)C)cc(C(C)C)c1
outcome [6]: inactive | outcome [9]: inactive
